Measured values reported in PubChem BioAssay (NCI).
Compounds without any hit were thinned out: in the full panel of roughly 79,000, 15% have a hit. A number with no mark means an inactive call. Calls of active or inactive are those of the source. Rule as the data show it: active = growth inhibition above about 70%; inactive = the rest.

Tests used:
[1] = NCI Yeast Anticancer Drug Screen. Data for the rad50 strain (AID 155);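 also: 0% = growth of vehicle-only cultures of the same strain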; conditions: S. cerevisiae rad50 strain growth inhibition, stronger effect = higher value
How it was run: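 Compounds were tested on a yeast strain with an engineered DNA damage repair alteration; the reported value is growth inhibition normalised to vehicle treatment.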

[2] = NCI Yeast Anticancer Drug Screen. Data for the mec2-1 strain (AID 157); conditions: S. cerevisiae mec2-1 strain, stronger effect = higher value
How it was run: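 Using mec2-1 yeast: add compound, measure growth, express inhibition versus vehicle-treated cultures.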

[3] = NCI Yeast Anticancer Drug Screen. Data for the sgs1 mgt1 strain (AID 161);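 also: 0% = growth of cultures given vehicle only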; conditions: S. cerevisiae sgs1 mgt1 strain, stronger effect = higher value
How it was run: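 Growth of a repair-deficient yeast mutant was monitored after compound treatment and expressed as inhibition relative to vehicle-treated cultures.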

[4] = NCI Yeast Anticancer Drug Screen. Data for the bub3 strain (AID 167); conditions: S. cerevisiae bub3 mutant strain, stronger effect = higher value
How it was run: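 Growth of a checkpoint-deficient yeast mutant is measured after compound exposure. Values represent inhibition relative to vehicle.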

[5] = NCI Yeast Anticancer Drug Screen. Data for the mlh1 rad18 strain (AID 175); conditions: S. cerevisiae mlh1 rad18 strain growth inhibition, stronger effect = higher value
How it was run: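 Steps: expose repair-defective yeast to compound; measure growth; express inhibition against vehicle-treated controls.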

[6] = NCI Yeast Anticancer Drug Screen. Data for the cln2 rad14 strain (AID 165);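 also: 0% = growth equal to vehicle treated cultures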; conditions: S. cerevisiae cln2 rad14 strain, stronger effect = higher value
How it was run: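 Yeast strain cln2 rad14, bearing defects in cell cycle control and DNA repair, serves as the test system; values reflect growth inhibition compared with vehicle.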

[7] = at 5.0 µM (retest, dose inferred, filed as 0.5)
[8] = at 50.0 µM (retest, dose inferred, filed as 5.0)

Row | Structure (SMILES) | growth inhibition [1, 7] [%] | growth inhibition [1, 8] | growth inhibition ([1]; at 50.0 µM) | growth inhibition [2, 7] [%] | growth inhibition [2, 8] | growth inhibition ([2]; at 50.0 µM) | growth inhibition [3, 7] [%] | growth inhibition [3, 8] | growth inhibition ([3]; at 50.0 µM) | growth inhibition [4, 7] [%] | growth inhibition [4, 8] [%] | growth inhibition ([4]; at 50.0 µM) | growth inhibition [5, 7] [%] | growth inhibition [5, 8] | growth inhibition ([5]; at 50.0 µM) | growth inhibition [6, 7] [%] | growth inhibition [6, 8] | growth inhibition ([6]; at 50.0 µM)
1 | CC(=O)OC1(c2ccccc2)N=C(c2ccccc2)N=C1c1ccccc1 (configuration not stated) | 13 | 28% | 28.9% | 4 | 13% | 19.1% | 6 | 37% | 65.8% | 13 | 24 | 41.9% | 3 | 39% | 70.1% (active) |  |  | 
2 | CCCCCCCC/C=C\CCCCCCCCN1CCOCC1 | -2 | -2% | 99.2% (active) | 0 | -2% | 99.3% (active) |  |  |  | 15 | 19 | 99.1% (active) | -3 | 1% | 99.2% (active) | 11 | 3% | 97.5% (active)
3 | CC(C)(C)C(=O)/C=C/c1ccc2ccccc2n1 | -135 | -119% | 44.4% | -48 | -51% | 51.1% | -62 | -35% | 34.5% | -67 | -73 | 34.1% | -126 | -120% | 77.8% (active) |  |  | 
4 | CCCCN(CCCC)Cc1ccc(NC(C(=O)c2ccccc2)c2ccccc2)cc1 (configuration not stated) | -5 | 46% | 85.8% (active) | 25 | 49% | 82.2% (active) | 5 | 86% (active) | 93.8% (active) |  |  |  | 22 | 72% (active) | 98.7% (active) | -1 | 34% | 97.2% (active)
5 | CCN(CC)CC(O)CNc1ccc(C)c2sc3ccccc3c(=O)c12 (configuration not stated) | 12 | 99% (active) | 99.8% (active) | 7 | 99% (active) | 99.8% (active) | 28 | 100% (active) | 95.2% (active) |  |  |  | 14 | 99% (active) | 99.8% (active) | 12 | 99% (active) | 99.5% (active)
6 | CC1=C(C(=O)Nc2cc(O)ccc2O)C(c2cccc([N+](=O)[O-])c2)C(C(=O)Nc2cc(O)ccc2O)=C(C)N1 | -8 | 20% | 32.3% | -23 | 6% | 25.9% | -14 | 15% | 35.9% | -7 | 0 | 2.35% | -9 | 20% | 36.5% |  |  | 
7 | COc1ccc2c(c1OC)C(C(Cl)(Cl)Cl)N1CCc3cc4c(cc3C1=C2)OCO4 (configuration not stated) | 15 | 54% | 67.2% | 7 | 71% (active) | 74.5% (active) | 7 | 72% (active) | 78.4% (active) |  |  |  | 11 | 66% | 62.1% | 33 | 80% (active) | 80% (active)
8 | CCOC(=O)N1CCN(c2cc(C)nc3cc(OC)ccc23)CC1 | 4 | -4% | 21.1% | -1 | 1% | 5.9% | 0 | -5% | 17.6% | 3 | 1 | 59.5% | 0 | -7% | 38.9% | -1 | -5% | 
9 | CN(C)CCNc1ccc(O)c2sc3ccccc3c(=O)c12 | 0 | 82% (active) | 81.8% (active) | -6 | 56% | 42.8% |  |  |  | -9 | 3 | 33.4% | -5 | 81% (active) | 51% | -7 | 19% | 30.6%
10 | [N-]=[N+]=Nc1ccc(SSCCC(=O)ON2C(=O)CCC2=O)cc1 | 24 | 97% (active) | 98.6% (active) | 20 | 98% (active) | 98.8% (active) | 40 | 98% (active) | 98.3% (active) |  |  |  | 38 | 98% (active) | 98.5% (active) | 4 | 97% (active) | 97.8% (active)
